The full list was thinned out, with the strongest signals kept by preference.
Legend:
Assay in all cases: glycan array binding signal (z-score within array); higher = stronger binding
Conditions in all cases: glycan notation: IUPAC condensed, linker removed
Gal6S(b1-4)Glc6S = biological target: Gal6S(b1-4)Glc6S
In short: (§1)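 Negative Z-scores can be read as non-binding. The Z-score is calculated within each array and then averaged across arrays of one protein sequence at different concentrations or buffers and across linkers. Arrays, 3228 in all, were curated from the Consortium for Functional Glycomics database and kept only where the protein sequence was available.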

Gal6S(b1-4)GlcNAc6S = biological target: Gal6S(b1-4)GlcNAc6S
In short: as §1

GalNAc(b1-4)GlcNAc6S = biological target: GalNAc(b1-4)GlcNAc6S
In short: as §1

[1] = biological target: GlcNAc(a1-4)Gal(b1-4)GlcNAc
In short: as §1

[2] = biological target: GlcNAc(a1-6)Gal(b1-4)GlcNAc
In short: as §1

GlcNAc(b1-3)Fuc = biological target: GlcNAc(b1-3)Fuc
In short: as §1

GlcNAc(b1-3)Gal(b1-4)Glc = biological target: GlcNAc(b1-3)Gal(b1-4)Glc
In short: as §1

[3] = biological target: GlcNAc(b1-3)Gal(b1-4)GlcNAc(b1-2)[GlcNAc(b1-3)Gal(b1-4)GlcNAc(b1-6)]Man(a1-6)[GlcNAc(b1-3)Gal(b1-4)GlcNAc(b1-2)Man(a1-3)]Man(b1-4)GlcNAc(b1-4)GlcNAc
In short: as §1

[4] = biological target: GlcNAc(b1-3)Gal(b1-4)GlcNAc(b1-3)Gal(b1-4)GlcNAc(b1-2)Man(a1-3)[GlcNAc(b1-3)Gal(b1-4)GlcNAc(b1-3)Gal(b1-4)GlcNAc(b1-2)Man(a1-6)]Man(b1-4)GlcNAc(b1-4)[Fuc(a1-6)]GlcNAc
In short: as §1

[5] = biological target: GlcNAc(b1-3)Gal(b1-4)GlcNAc(b1-3)Gal(b1-4)GlcNAc(b1-3)Gal(b1-4)GlcNAc(b1-2)[GlcNAc(b1-3)Gal(b1-4)GlcNAc(b1-3)Gal(b1-4)GlcNAc(b1-3)Gal(b1-4)GlcNAc(b1-6)]Man(a1-6)[GlcNAc(b1-3)Gal(b1-4)GlcNAc(b1-3)Gal(b1-4)GlcNAc(b1-3)Gal(b1-4)GlcNAc(b1-2)Man(a1-3)]Man(b1-4)GlcNAc(b1-4)[Fuc(a1-6)]GlcNAc
In short: as §1

[6] = biological target: GlcNAc(b1-3)Gal(b1-4)GlcNAc(b1-3)Gal(b1-4)GlcNAc(b1-3)Gal(b1-4)GlcNAc(b1-3)Gal(b1-4)GlcNAc(b1-2)[GlcNAc(b1-3)Gal(b1-4)GlcNAc(b1-3)Gal(b1-4)GlcNAc(b1-3)Gal(b1-4)GlcNAc(b1-3)Gal(b1-4)GlcNAc(b1-6)]Man(a1-6)[GlcNAc(b1-3)Gal(b1-4)GlcNAc(b1-3)Gal(b1-4)GlcNAc(b1-3)Gal(b1-4)GlcNAc(b1-3)Gal(b1-4)GlcNAc(b1-2)Man(a1-3)]Man(b1-4)GlcNAc(b1-4)[Fuc(a1-6)]GlcNAc
In short: as §1

[7] = biological target: GlcNAc(b1-3)Gal(b1-4)GlcNAc(b1-6)[GlcNAc(b1-3)Gal(b1-3)]GalNAc
In short: as §1

[8] = biological target: Man(a1-2)Man(a1-2)Man(a1-6)[Man(a1-3)]Man
In short: as §1

[9] = biological target: Man(a1-3)[Man(a1-6)]Man(a1-6)[Man(a1-3)]Man
In short: as §1

Neu5Ac(a2-3)Gal = biological target: Neu5Ac(a2-3)Gal
In short: as §1

[10] = biological target: Neu5Ac(a2-3)Gal(b1-3)GalNAc(b1-4)[Neu5Ac(a2-8)Neu5Ac(a2-3)]Gal(b1-4)Glc
In short: as §1

[11] = biological target: Neu5Ac(a2-3)Gal(b1-3)GlcNAc(b1-2)Man
In short: as §1

[12] = biological target: Neu5Ac(a2-3)Gal(b1-4)GlcNAc(b1-3)Gal(b1-4)GlcNAc(b1-3)GalNAc
In short: as §1

[13] = biological target: Neu5Ac(a2-3)Gal(b1-4)GlcNAc(b1-3)GalNAc
In short: as §1

[14] = biological target: Neu5Ac(a2-3)Gal(b1-4)[Fuc(a1-3)]GlcNAc
In short: as §1

[15] = biological target: Neu5Ac(a2-6)Gal(b1-4)GlcNAc
In short: as §1

[16] = biological target: Neu5Ac(a2-6)Gal(b1-4)GlcNAc(b1-2)Man(a1-3)Man(b1-4)GlcNAc(b1-4)GlcNAc
In short: as §1

[17] = biological target: Neu5Ac(a2-6)Gal(b1-4)GlcNAc(b1-2)Man(a1-6)[Man(a1-3)]Man(b1-4)GlcNAc(b1-4)GlcNAc
In short: as §1

[18] = biological target: Neu5Ac(a2-6)Gal(b1-4)GlcNAc(b1-3)GalNAc
In short: as §1

[19] = biological target: Neu5Ac(a2-8)Neu5Ac(a2-3)[Gal(b1-3)GalNAc(b1-4)]Gal(b1-4)Glc
In short: as §1

[20] = biological target: Neu5Ac(a2-8)Neu5Gc(a2-3)Gal(b1-4)GlcNAc
In short: as §1

Neu5Ac(b2-6)GalNAc = biological target: Neu5Ac(b2-6)GalNAc
In short: as §1

B1: PX9961M-bvu-482-23-482 (Bacteroides vulgatus) (protein)
chain: WLDLAPSTQVDTETSINVLSDIEFTLNGIYSTMQSSDAYSGRLVYYGDVTGDDMQAVSSTKRTGNYYRFNFTKDNGPSSHWSYLYSIIQNCNLILMNVDKLSIDEDETEYKNDLKGQALAIRGMALFDLTRIFGYPYLKDNGASLGVPIVKELSTIDSKPARNTVAECYTEIISDLKNSTELLSGDFNKGKVNRWAAMTLLSRVYLYKGEYNEALTMAENAIKGAEKEGYALWTNEEYPTAWGNDASASNPGEILFEIVNLTTDSPGKESMGYLNSYNGYDDMCITCSFYQLLKKDPKDVRLKILSFDKKYYAYVNKYQPQQGENITDANIPLIRLSEAYLNAAEAAVQTGDNAKAVKYLNSIVQRANPENSVEGKTLTLENVLDERRKELVAEGHRMYDVIRNGMTVKRIDVKDSDINKTKHNTAYMEYDWNFHKILLPIPKKEMDANPNMKQNPGYVD
Gal6S(b1-4)Glc6S
  glycan array binding signal (z-score): -0.529
Gal6S(b1-4)GlcNAc6S
  glycan array binding signal (z-score): -0.084
GalNAc(b1-4)GlcNAc6S
  glycan array binding signal (z-score): -0.209
[1]
  glycan array binding signal (z-score): -0.43
[2]
  glycan array binding signal (z-score): -0.826
GlcNAc(b1-3)Fuc
  glycan array binding signal (z-score): 0.451
GlcNAc(b1-3)Gal(b1-4)Glc
  glycan array binding signal (z-score): -0.369
[3]
  glycan array binding signal (z-score): -0.33
[4]
  glycan array binding signal (z-score): 0.761
[5]
  glycan array binding signal (z-score): 1.99
[6]
  glycan array binding signal (z-score): 1.58
[7]
  glycan array binding signal (z-score): 0.464
[8]
  glycan array binding signal (z-score): 0.455
[9]
  glycan array binding signal (z-score): 2.74
Neu5Ac(a2-3)Gal
  glycan array binding signal (z-score): -0.037
[10]
  glycan array binding signal (z-score): 0.996
[11]
  glycan array binding signal (z-score): 0.535
[12]
  glycan array binding signal (z-score): -0.629
[13]
  glycan array binding signal (z-score): 0.638
[14]
  glycan array binding signal (z-score): -0.48
[15]
  glycan array binding signal (z-score): 0.329
[16]
  glycan array binding signal (z-score): -0.834
[17]
  glycan array binding signal (z-score): 0.152
[18]
  glycan array binding signal (z-score): -0.573
[19]
  glycan array binding signal (z-score): -0.531
[20]
  glycan array binding signal (z-score): 18
Neu5Ac(b2-6)GalNAc
  glycan array binding signal (z-score): -0.083

From the supplement of paper PMC8728848
